From PubChem BioAssay (Tox21)
A number with no mark means an inactive call. Results filed as inconclusive are left out. Entries that show only a call come without a potency. Activity calls are given as the source filed them. Unless noted, calls come from the whole dose curve; as a rule, active = well fitted curve in the direction sought with a large enough effect in the repeat runs; inconclusive = weak or mixed curves; inactive = no such curve, though single readings can be large; an effect the other way counts as inactive or inconclusive.

Columns and labels:
[1] = qHTS assay for small molecules that induce genotoxicity in human embryonic kidney cells expressing luciferase-tagged ATAD5 (AID 651632); note: nearly all actives have a fitted effect of over 15% in size
In short: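 DMSO vehicle served as the control. HEK293T reporter cells, 16 hr at 37C, then 30 min Amplite at room temperature; ATAD5 induction is measured as luciferase activity.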

[2] = qHTS assay for small molecule disruptors of the mitochondrial membrane potential - cell viability (AID 720634; calls by dose curve;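 note: human HepG2 liver cancer cells; nearly all actives have a fitted effect of over 20% in size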)
In short: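 Viability of HepG2 cells is scored from ATP content by luminescence; cells are exposed to compound for 1 hr at 37 C and 5% CO2, then dosed with m-MPI dye before the CellTiter-Glo reagent.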

[3] = qHTS assay for small molecule disruptors of the mitochondrial membrane potential (AID 720635); note: potency is the fitted concentration of half-maximal effect
In short: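 HepG2 cells exposed to compound 1 hr at 37C, then Mito-MPS dye 30 min. Ratio read of aggregate (540/590 nm) versus monomer (490/535 nm) fluorescence.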

[4] = qHTS assay to test for compound auto fluorescence at 590 nm (red) in HepG2 cells (AID 720674)
In short: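 HepG2 cells, 2,000 per well in MEM with 10% FBS, attached overnight at 37 C, then got 23 nL compound or DMSO. After 1 hr at 37 C, 5% CO2, red fluorescence was read at 540/590 nm against Rose Bengal sodium as reference.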

[5] = qHTS assay to test for compound auto fluorescence at 535 nm (green) in HepG2 cells (AID 720675)
[6] = qHTS assay to test for compound auto fluorescence at 460 nm (blue) in HEK293 cells (AID 720678)
In short: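 HEK293, 2,000 cells/well, 10% dialyzed FBS; attach 4-5 hr 37C; pin compound or DMSO; o/n 37C/5% CO2; fluorescence 405/460 nm; triamterene-equivalent units.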

[7] = qHTS assay to test for compound auto fluorescence at 590 nm (red) in HEK293 cells (AID 720679)
In short: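 Intensity at 540nm excitation and 590nm emission is reported as Rose Bengal sodium-equivalent autofluorescence. Measurements followed overnight exposure (37C, 5% CO2) of HEK293 cells, 2,000 per well, to 23 nL compound.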

[8] = qHTS assay to test for compound auto fluorescence at 535 nm (green) in HEK293 cells (AID 720680)
[9] = qHTS assay to test for compound auto fluorescence at 460 nm (blue) in HEK293 cell free culture (AID 720681)
In short: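 Compounds were added to cell-free DMEM with 10% FBS and fluorescence read directly. The blue channel used 405 nm excitation and 460 nm emission, with triamterene as the reference fluorophore.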

[10] = qHTS assay to test for compound auto fluorescence at 535 nm (green) in HEK293 cell free culture (AID 720682)
In short: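 DMEM + 10% FBS, cell-free; cpd or DMSO pinned in; Ex485/Em535 read; output as fluorescein-equivalent signal.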

[11] = qHTS assay to test for compound auto fluorescence at 590 nm (red) in HEK293 cell free culture (AID 720683)
In short: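 Cell-free wells of DMEM with 10% FBS received compound, and intrinsic fluorescence was read at excitation/emission 540/590 nm. Values expressed as equivalence to Rose Bengal sodium.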

[12] = qHTS assay to test for compound auto fluorescence at 590 nm (red) in HepG2 cell free culture (AID 720684)
In short: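 Auto fluorescence equivalency versus Rose Bengal sodium, red channel Ex/Em 540/590 nm; compounds in cell-free MEM/10% FBS; DMSO vehicle control.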

[13] = qHTS assay to test for compound auto fluorescence at 460 nm (blue) in HepG2 cell free culture (AID 720685)
In short: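 Cell-free plates of MEM plus 10% FBS received 23 nL compound or DMSO vehicle; blue-channel (405/460 nm) intensity scored against triamterene as reference fluorophore.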

[14] = qHTS assay to test for compound auto fluorescence at 535 nm (green) in HepG2 cell free culture (AID 720686)
[15] = qHTS assay to test for compound auto fluorescence at 460 nm (blue) in HepG2 cells (AID 720687)
In short: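 HepG2 cells in MEM with 10% FBS, attached overnight at 37 C, were exposed to compound or DMSO for 1 hr at 37 C, 5% CO2. Blue fluorescence was read at 405/460 nm, with triamterene as reference fluorophore.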

[16] = molecular target: Glucocorticoid receptor (Homo sapiens) (UniProt P04150); test: qHTS assay to identify small molecule agonists of the glucocorticoid receptor (GR) signaling pathway (AID 720691; active = well fitted activation curve with a large enough effect in the signal ratio in the repeat runs, not every such curve was filed as active; the % refers to the signal ratio); conditions: GR-bla HeLa, beta-lactamase reporter ratio, 18 h; activation: at 62.4 µM (top of the series) unless noted
Glucocorticoid receptor (Homo sapiens), sequence (P04150 whole entry, looked up): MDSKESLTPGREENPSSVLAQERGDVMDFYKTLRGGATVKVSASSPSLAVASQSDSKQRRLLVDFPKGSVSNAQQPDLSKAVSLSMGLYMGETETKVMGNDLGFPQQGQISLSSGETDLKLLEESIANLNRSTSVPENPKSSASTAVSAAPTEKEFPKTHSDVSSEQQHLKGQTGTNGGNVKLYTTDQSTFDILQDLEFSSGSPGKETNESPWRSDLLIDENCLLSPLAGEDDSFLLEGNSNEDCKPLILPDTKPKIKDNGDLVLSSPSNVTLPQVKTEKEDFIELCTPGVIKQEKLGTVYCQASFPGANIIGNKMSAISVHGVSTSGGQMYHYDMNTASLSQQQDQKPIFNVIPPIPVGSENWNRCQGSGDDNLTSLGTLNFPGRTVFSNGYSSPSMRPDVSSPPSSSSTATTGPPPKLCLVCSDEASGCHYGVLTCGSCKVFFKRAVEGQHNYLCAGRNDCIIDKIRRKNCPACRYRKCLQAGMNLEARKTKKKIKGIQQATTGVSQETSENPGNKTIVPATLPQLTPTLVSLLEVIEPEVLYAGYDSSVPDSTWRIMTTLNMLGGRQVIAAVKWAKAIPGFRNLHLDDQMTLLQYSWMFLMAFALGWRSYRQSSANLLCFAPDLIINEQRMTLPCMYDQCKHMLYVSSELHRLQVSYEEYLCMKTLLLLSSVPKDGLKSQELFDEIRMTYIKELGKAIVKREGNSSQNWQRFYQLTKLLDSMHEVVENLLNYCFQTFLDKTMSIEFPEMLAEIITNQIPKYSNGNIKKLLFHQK
In short: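 Compounds in DMSO, alongside positive controls, were added to GR-bla HeLa reporter cells and incubated 18 h at 37 C; GRE-driven beta-lactamase was detected by fluorescence after 2 h with FRET substrate at room temperature.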

[17] = qHTS assay for small molecules that induce genotoxicity in human embryonic kidney cells expressing luciferase-tagged ATAD5 - cell viability (AID 651634; calls by dose curve; note: nearly all actives have a fitted effect of over 25% in size; note: potency is the fitted concentration of half-maximal effect)
In short: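 Here HEK293T cells with the ATAD5 luciferase reporter are incubated with test compounds for 15.5 hr, and cytotoxicity is then gauged by measuring protease activity in live cells using fluorescence.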

[18] = molecular target: Glucocorticoid receptor (Homo sapiens) (UniProt P04150); test: qHTS assay to identify small molecule antagonists of the glucocorticoid receptor (GR) signaling pathway (AID 720692; active = well fitted inhibition curve with a large enough effect in the signal ratio in the repeat runs, not every such curve was filed as active; the % refers to the signal ratio)
In short: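 In a 1536-well cell format, compounds were added 4 h after seeding GR-bla HeLa cells, together with dexamethasone at 5 nM final; reporter activity was measured by FRET-substrate fluorescence following 18 h at 37 C.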

[19] = qHTS assay for small molecule agonists of the p53 signaling pathway - cell viability (AID 651633; calls by dose curve; note: nearly all actives have a fitted effect of over 30% in size; note: potency is the fitted concentration of half-maximal effect)
In short: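 p53RE-bla cells were treated with compound for 16 hours at 37 C. Cytotoxicity was then measured as CellTiter-Glo luminescence after 30 min at room temperature.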

Cc1c(N)cccc1[N+](=O)[O-]
Potency [1]: inactive
Potency [2]: inactive
Potency [3]: inactive
Potency [4]: inactive
Potency [5]: inactive
outcome [6]: inactive
Potency [7]: inactive
outcome [8]: inactive
outcome [9]: inactive
outcome [10]: inactive
Potency [11]: inactive
Potency [12]: inactive
outcome [13]: inactive
Potency [14]: inactive
outcome [15]: inactive
Potency [16]: inactive

CCO[C@H](Cc1ccc(OCCc2ccc(OS(C)(=O)=O)cc2)cc1)C(=O)O
Potency [1]: inactive
Potency [17]: inactive
Potency [2]: inactive
Potency [4]: inactive
Potency [5]: inactive
outcome [6]: inactive
Potency [7]: inactive
outcome [8]: inactive
outcome [9]: inactive
outcome [10]: inactive
Potency [12]: inactive
outcome [13]: inactive
Potency [14]: inactive
Potency [18]: inactive

Cc1oc(-c2ccccc2)nc1CCOc1cccc2c1ccn2CCC(=O)O
Potency [1]: inactive
Potency [19]: inactive
Potency [2]: inactive
Potency [4]: inactive
Potency [5]: inactive
outcome [6]: inactive
Potency [7]: inactive
outcome [9]: inactive
outcome [10]: inactive
Potency [11]: inactive
Potency [12]: inactive
outcome [13]: inactive
Potency [14]: inactive

O=S(c1cc(Cl)cc(Cl)c1O)c1cc(Cl)cc(Cl)c1O
Potency [1]: inactive
Potency [19]: 3.35 µM (active)
Potency [17]: inactive
Potency [4]: inactive
Potency [5]: inactive
outcome [6]: inactive
Potency [7]: inactive
outcome [8]: inactive
outcome [9]: inactive
outcome [10]: inactive
Potency [12]: inactive
outcome [13]: inactive
Potency [14]: inactive
outcome [15]: inactive
Potency [16]: inactive

CN(C)CCCN1c2ccccc2Sc2ccccc21
Potency [1]: inactive
Potency [17]: inactive
Potency [2]: inactive
fluorescence, relative to Rose Bengal [4]: 0.23% [at 18.6 µM]
fluorescence, % of fluorescein control [5]: -0.18% [at 18.6 µM]
fluorescence, % of triamterene [6]: 0.0346% [at 18.6 µM]
fluorescence, % of fluorescent control [7]: -0.0069% [at 18.6 µM]
fluorescence, % of fluorescent control [9]: -0.0313% [at 18.6 µM]
fluorescence, % of fluorescent control [11]: 0.0444% [at 18.6 µM]
fluorescence, % of Rose Bengal [12]: -0.194% [at 18.6 µM]
fluorescence, % of fluorescent control [13]: 0.0019% [at 18.6 µM]
fluorescence, % of fluorescein control [14]: 0.134% [at 18.6 µM]
fluorescence, % of fluorescent control [15]: -0.0716% [at 18.6 µM]

COc1ccc(C(=O)N2CCN(CC(=O)N3CCOCC3)CC2)cc1
Potency [1]: inactive
Potency [17]: inactive
Potency [2]: inactive
Potency [3]: inactive
Potency [4]: inactive
Potency [5]: inactive
outcome [6]: inactive
Potency [7]: inactive
outcome [8]: inactive
outcome [9]: inactive
outcome [10]: inactive
Potency [11]: inactive
Potency [12]: inactive
outcome [13]: inactive
Potency [14]: inactive
outcome [15]: inactive

CCC(C)c1cc(C(C)(C)C)c(O)c(C(C)(C)C)c1 (configuration not stated)
Potency [1]: inactive
Potency [17]: inactive
Potency [2]: inactive
Potency [5]: inactive
outcome [6]: inactive
Potency [7]: inactive
outcome [8]: inactive
outcome [9]: inactive
outcome [10]: inactive
Potency [11]: inactive
Potency [12]: inactive
outcome [13]: inactive
Potency [14]: inactive
Potency [16]: inactive

CC[N+](C)(CC)CCOC(=O)C(O)(c1ccccc1)C1CCCCC1 (configuration not stated)
Potency [19]: inactive
Potency [17]: inactive
Potency [2]: inactive
Potency [3]: inactive
Potency [4]: inactive
Potency [5]: inactive
outcome [6]: inactive
Potency [7]: inactive
outcome [9]: inactive
outcome [10]: inactive
Potency [11]: inactive
Potency [12]: inactive
outcome [13]: inactive
Potency [14]: inactive
outcome [15]: inactive

CCCNCC(O)COc1ccccc1C(=O)CCc1ccccc1 (configuration not stated)
Potency [19]: inactive
Potency [17]: inactive
Potency [2]: inactive
Potency [4]: inactive
Potency [5]: inactive
outcome [6]: inactive
Potency [7]: inactive
outcome [8]: inactive
outcome [9]: inactive
Potency [12]: inactive
outcome [13]: inactive
Potency [14]: inactive
outcome [15]: inactive

C=CC(=O)OCCOCCOCCOCCOC(=O)C=C
Potency [19]: inactive
Potency [17]: 54.8 µM (active)
Potency [2]: inactive
Potency [3]: inactive
Potency [4]: inactive
Potency [5]: inactive
outcome [6]: inactive
Potency [7]: inactive
outcome [8]: inactive
outcome [9]: inactive
outcome [10]: inactive
Potency [11]: inactive
Potency [12]: inactive
outcome [13]: inactive
Potency [14]: inactive
Potency [16]: inactive

COc1cccc(N(C)C(=S)Oc2ccc3c(c2)CCCC3)n1
Potency [17]: inactive
Potency [3]: 29.8 µM (active)
Potency [4]: inactive
Potency [5]: inactive
outcome [6]: inactive
Potency [7]: inactive
outcome [8]: inactive
outcome [9]: inactive
Potency [11]: inactive
Potency [12]: inactive
outcome [13]: inactive
Potency [14]: inactive
